PMC11062922 (Nature Chemical Biology, 2023)
Like-named read-outs stand apart in the source and are kept apart here.

Tests used:
Parameters in all cases: species or system human, MV4-11 + K-562 + COLO205 + SK-N-BE2 + OVCAR-8
ACVR2B = details: read-out: apparent Kd; compound concentrations: 100 nM and 1000 nM (sheet 'Samples'), CATDS: 8.5008478980750105E-2; n = 1
BCR = details: read-out: apparent Kd; compound concentrations: 100 nM and 1000 nM (sheet 'Samples'), CATDS: 0.13309110379765501; n = 1
EPHA1 = details: read-out: apparent Kd; compound concentrations: 100 nM and 1000 nM (sheet 'Samples'), CATDS: 0.10065713248800801; n = 1
GAK = details: read-out: apparent Kd, n = 1
PTK6 = details: read-out: apparent Kd; compound concentrations: 100 nM and 1000 nM (sheet 'Samples'), CATDS: 9.8392012299874307E-2; n = 1
RET = details: read-out: apparent Kd; compound concentrations: 100 nM and 1000 nM (sheet 'Samples'), CATDS: 0.106923709019676; n = 1
RIPK2 = details: read-out: apparent Kd, n = 1
RIPK3 = details: read-out: apparent Kd, compound concentrations: 100 nM and 1000 nM (sheet 'Samples'), n = 1
SIK2 = details: read-out: apparent Kd; compound concentrations: 100 nM and 1000 nM (sheet 'Samples'), CATDS: 0.152739498183388; n = 1
ACVR1 = details: read-out: apparent Kd, n = 1
ATM = details: read-out: apparent Kd; compound concentrations: 100 nM and 1000 nM (sheet 'Samples'), CATDS: 0.20840274799776901; n = 1
CDC42BPG = details: read-out: apparent Kd; compound concentrations: 100 nM and 1000 nM (sheet 'Samples'), CATDS: 7.2395541627420706E-2; n = 1
CLK1 = details: read-out: apparent Kd; compound concentrations: 100 nM and 1000 nM (sheet 'Samples'), CATDS: 0.111342996670081; n = 1
CLK2 = details: read-out: apparent Kd; compound concentrations: 100 nM and 1000 nM (sheet 'Samples'), CATDS: 0.14537230764377601; n = 1
CLK4 = details: read-out: apparent Kd; compound concentrations: 100 nM and 1000 nM (sheet 'Samples'), CATDS: 9.3990878908875697E-2; n = 1
DDX3X;DDX3Y = details: read-out: apparent Kd; compound concentrations: 100 nM and 1000 nM (sheet 'Samples'), CATDS: 7.1763596621612302E-2; n = 1
FLT3 = details: read-out: apparent Kd; compound concentrations: 100 nM and 1000 nM (sheet 'Samples'), CATDS: 0.113809183908987; n = 1
TGFBR2 = details: read-out: apparent Kd, n = 1
ACVR1B = details: read-out: apparent Kd, n = 1
DDR1 = details: read-out: apparent Kd; compound concentrations: 100 nM and 1000 nM (sheet 'Samples'), CATDS: 0.15549636172905901; n = 1
JAK2 = details: read-out: apparent Kd; compound concentrations: 100 nM and 1000 nM (sheet 'Samples'), CATDS: 0.70328815445029103; n = 1
MAPK14 = details: read-out: apparent Kd; compound concentrations: 100 nM and 1000 nM (sheet 'Samples'), CATDS: 0.189242383322658; n = 1
NLK = details: read-out: apparent Kd; compound concentrations: 100 nM and 1000 nM (sheet 'Samples'), CATDS: 0.152320021786015; n = 1
CDK16 = details: read-out: apparent Kd; compound concentrations:100 nM and 1000 nM (sheet 'Samples'); n = 1
CDK17 = details: read-out: apparent Kd; compound concentrations:100 nM and 1000 nM (sheet 'Samples'); n = 1
CDK6 = details: read-out: apparent Kd; compound concentrations:100 nM and 1000 nM (sheet 'Samples'); n = 1
CDK9 = details: read-out: apparent Kd; compound concentrations:100 nM and 1000 nM (sheet 'Samples'); n = 1
EIF2AK1 = details: read-out: apparent Kd; compound concentrations:100 nM and 1000 nM (sheet 'Samples'); n = 1
GSK3A = details: read-out: apparent Kd; compound concentrations:100 nM and 1000 nM (sheet 'Samples'); n = 1
GSK3B = details: read-out: apparent Kd; compound concentrations:100 nM and 1000 nM (sheet 'Samples'); n = 1
ICK = details: read-out: apparent Kd; compound concentrations:100 nM and 1000 nM (sheet 'Samples'); n = 1
MAPK7 = details: read-out: apparent Kd; compound concentrations:100 nM and 1000 nM (sheet 'Samples'); n = 1
PDGFRB = details: read-out: apparent Kd; compound concentrations:100 nM and 1000 nM (sheet 'Samples'); n = 1
PIM2 = details: read-out: apparent Kd; compound concentrations:100 nM and 1000 nM (sheet 'Samples'); n = 1
TAOK2 = details: read-out: apparent Kd; compound concentrations:100 nM and 1000 nM (sheet 'Samples'); n = 1
NQO2 = details: read-out: apparent Kd; compound concentrations:100 nM and 1000 nM (sheet 'Samples'); n = 1
PRKD2 = details: read-out: apparent Kd; compound concentrations:100 nM and 1000 nM (sheet 'Samples'); n = 1
TGFBR1 = details: read-out: apparent Kd; compound concentrations:100 nM and 1000 nM (sheet 'Samples'); n = 1
TNIK = details: read-out: apparent Kd; compound concentrations:100 nM and 1000 nM (sheet 'Samples'); n = 1
[1] = compound concentrations:100 nM and 1000 nM (sheet 'Samples')

## Fc1cc(Cl)ccc1Nc1ccnc2cc(-c3ccc(CN4CCCCC4)o3)ccc12 [GW560116X]
ACVR2B
  potency estimated from few doses: 1080 nM
BCR
  potency estimated from few doses: 359 nM
EPHA1
  potency estimated from few doses: 670 nM
GAK; compound concentrations: 100 nM and 1000 nM (sheet 'Samples'), CATDS: 0.10209993083840201
  potency estimated from few doses: 646 nM
PTK6
  potency estimated from few doses: 710 nM
RET
  potency estimated from few doses: 577 nM
RIPK2; compound concentrations: 100 nM and 1000 nM (sheet 'Samples'), CATDS: 0.37039480382744999
  potency estimated from few doses: 69.3 nM
RIPK3; CATDS: 7.5580251546270003E-2
  potency estimated from few doses: 1650 nM
SIK2
  potency estimated from few doses: 276 nM

## CCS(=O)(=O)c1ccc(OC)c(Nc2ncc(-c3cccc(C(C)=O)c3)o2)c1 [GW621431X]
ACVR1; compound concentrations: 100 nM and 1000 nM (sheet 'Samples'), CATDS: 9.7395071504851799E-2
  potency estimated from few doses: 882 nM
ATM
  potency estimated from few doses: 232 nM
CDC42BPG
  potency estimated from few doses: 2020 nM
CLK1
  potency estimated from few doses: 661 nM
CLK2
  potency estimated from few doses: 405 nM
CLK4
  potency estimated from few doses: 958 nM
DDX3X;DDX3Y
  potency estimated from few doses: 2090 nM
FLT3
  potency estimated from few doses: 633 nM
RIPK3; CATDS: 7.33471794094432E-2
  potency estimated from few doses: 1930 nM
TGFBR2; compound concentrations: 100 nM and 1000 nM (sheet 'Samples'), CATDS: 0.12096887154144
  potency estimated from few doses: 562 nM

## COc1ccc(-c2nn3ncccc3c2-c2ccnc(Nc3ccc(F)c(F)c3)n2)cc1 [GW827396X]
ACVR1B; compound concentrations: 100 nM and 1000 nM (sheet 'Samples'), CATDS: 0.188759897575135
  potency estimated from few doses: 1020 nM
DDR1
  potency estimated from few doses: 1770 nM
JAK2
  potency estimated from few doses: 73 nM
MAPK14
  potency estimated from few doses: 1010 nM
NLK
  potency estimated from few doses: 1900 nM

## CCN1CCN(CCCC(=O)Nc2n[nH]c3nc(-c4ccc(O)cc4)c(Br)cc23)CC1 [SB-731579]
ACVR1; [1]
  potency estimated from few doses: 914 nM
CDK16
  potency estimated from few doses: 1220 nM
CDK17
  potency estimated from few doses: 986 nM
CDK6
  potency estimated from few doses: 1070 nM
CDK9
  potency estimated from few doses: 1180 nM
EIF2AK1
  potency estimated from few doses: 201 nM
GSK3A
  potency estimated from few doses: 4.8 nM
GSK3B
  potency estimated from few doses: 20.1 nM
ICK
  potency estimated from few doses: 1420 nM
MAPK7
  potency estimated from few doses: 1360 nM
PDGFRB
  potency estimated from few doses: 145 nM
PIM2
  potency estimated from few doses: 557 nM
TAOK2
  potency estimated from few doses: 1350 nM

## c1ccc(-c2n[nH]cc2-c2ccnc(-c3ccc(OCCn4ccnc4)cc3)c2)nc1 [GW711782X]
ACVR1B; [1]
  potency estimated from few doses: 245 nM
GAK; [1]
  potency estimated from few doses: 1350 nM
NQO2
  potency estimated from few doses: 71.1 nM
PRKD2
  potency estimated from few doses: 2160 nM
RIPK2; [1]
  potency estimated from few doses: 801 nM
TGFBR1
  potency estimated from few doses: 82 nM
TGFBR2; [1]
  potency estimated from few doses: 719 nM
TNIK
  potency estimated from few doses: 873 nM
